Data from PubChem BioAssay (NCI).
Compounds without any hit were thinned out: in the full panel of roughly 83,000, 20% have a hit.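 96-well plates, one dose, 48 hours. Percent growth reported; active if below 10.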 Activity calls are given as the source filed them.

tested on: TK-10 renal; test: NCI-60 one-dose screen, 48 h (100 = growth as untreated, 0 = no growth, -100 = all killed); conditions: 10 µM unless noted
Method: Growth inhibition of the TK-10 human tumor cell line is measured as a screen for anti-cancer activity. Cells are grown in 96 well plates and exposed to the test compound for 48 hours. Compounds are tested at a single concentration, which is 10^-5 M for most compounds. The reported endpoint is percent growth (GI% or GIPRCNT), where numbers from 0 - 100% represent growth inhibition, and numbers from -100% - 0 represent cell death. For example, a value of 40 represents 60% growth inhibition. A value of 0 means no net growth occurred over the course of the experiment. A value of -40 indicates 40% of cells at the beginning of the experiment died by the end of the experiment. A value of -100 means all cells are dead at the end of the experiment.
NCI-60 Human Tumor Cell Lines Screen was performed using the standard one-dose NCI protocol, which is described in more detail at https://dtp.cancer.gov/discovery_development/nci-60/default.htm.
Compounds with GIPRCNT values below 10 were considered active. Activity score was based on GIPRCNT using the following formula: […]
Score is 0 for GIPRCNT values of 100 or above, 50 for GIPRCNT values of 0, and 100 for GIPRCNT values of -100.

| SMILES | growth |
| --- | --- |
| COc1ccc(-c2cc(-c3cn(-c4cccc(Cl)c4)nc3-c3ccc(OC)cc3)on2)cc1 | -45.1% (active) |
| CC1=Nc2cnc(Nc3ccc(N4CCCCC4)cc3)nc2Nc2ccccc21 | 97.3% (inactive) |
| C=CCN=c1sc(-c2ccc3ccccc3c2)cn1NC(=O)c1cc2ccc1CCc1ccc(cc1)CC2 | 79.7% (inactive) |
| C#CCOc1cccc(Nc2ncnc3c2ncn3C2CCN(C(=O)CCl)C2)c1 (stereo not given) | -83.8% (active) |
| CC(C)(C)CC(C)(C)Nc1c(-c2c(O)c3ccccc3oc2=O)nc2sc3ccccc3n12 | 32.3% (inactive) |
| COc1cccc(CNc2c3ccccc3nc3ccccc23)c1OC | 59.5% (inactive) |
| C=C[C@@]1(C)CC(=O)[C@@H](C(C)(C)c2cn(C)c3ccc(Br)cc23)C[C@@H]1O[Si](C)(C)C(C)(C)C | 98.1% (inactive) |
| C[C@H]1[C@H](C)CC[C@]2(C(=O)NCCNCCN)CC[C@]3(C)C(=CC[C@@H]4[C@@]5(C)CCC(=O)C(C)(C)[C@@H]5CC[C@]43C)[C@H]12 | 74% (inactive) |
| O=C(Nc1cccnc1Nc1ccc(Cl)cc1)c1cn(Cc2cccc(Oc3ccccc3)c2)nn1 | 82.4% (inactive) |
| O=C1CCCCN1c1ccc(C2=NCCCN2)cc1 | 98.8% (inactive) |
| Cc1sc2nc(NCCN)[nH]c(=O)c2c1C | 96.9% (inactive) |
| COC(=O)Cn1c2c(c3c(OC)cccc31)C(=O)c1ccccc1-2 | 115% (inactive) |
| CCOC(=O)c1[nH]cc2c1CCc1sc(Nc3ccccn3)nc1-2 | 116% (inactive) |
| COc1ccc(/C=C/C(c2cc(OC)c(OC)c(OC)c2)n2cncn2)cc1O (stereo not given) | 41.2% (inactive) |
| Clc1ccc(-c2nc(C(Cl)Cl)nc3cc(-c4ccccc4)nn23)cc1 | 36.8% (inactive) |
| Clc1ccc2nn3c4ccccc4c(OCCN4CCOCC4)nc3c2c1 | 84.8% (inactive) |
| Nc1cccc(-c2ccc(COc3ccc(CC4SC(=O)NC4=O)cc3)cc2)c1 (stereo not given) | 91.5% (inactive) |
| C/C=C1/CN(CCCCC)CC[C@H]1C(=O)c1cc2ccccc2[nH]1 | 120% (inactive) |
| Cc1ncc(C(=O)Nc2ccc(CN3CCN(C)CC3)c(C(F)(F)F)c2)cc1C#Cc1cnc(N)c2ccc(C#N)cc12 | 4.43% (active) |
| CCCCCCCCCCOC(=O)c1nn(C(C)=O)c2cc(C)c(C)cc12 | 104% (inactive) |

| SMILES | growth |
| --- | --- |
| Cc1ccc(OCCOCCOCCOc2ccc(C)n(O)c2=S)c(=S)n1O | 64% (inactive) |
| COC(=O)c1c2c(c[n+]([O-])c1C)C(=O)C=C(NCc1ccccc1)C2=O | -82.4% (active) |
| Cc1ccc(-c2csc(NC(=O)CSc3nc(N)cc(N)n3)n2)cc1 | 78.9% (inactive) |
| Cc1ccc2c(c1)nc(C)n2-c1ncnc2c1CC(C)c1cc(O)ccc1N2C (stereo not given) | 56.1% (inactive) |
| CCCCn1c(NC(C)=O)c(S(=O)(=O)c2ccccc2)c2nc3ccccc3nc21 | 99.7% (inactive) |
| CCN(CC)CCOc1ccc2ccc(=O)oc2c1 | 97.7% (inactive) |
| CN(C)CCn1c(=O)c2ccccc2n2nc3ccccc3c12 | 97.9% (inactive) |
| CCn1cc(C(=O)O)c(=O)c2cc(F)c(N3CCN(CC(=O)Nc4ccccc4)C(C)C3)c(F)c21 (stereo not given) | 108% (inactive) |
| Cc1nc2sc(C(=O)Nc3cccc4ccccc34)c(N)c2cc1C(=O)c1ccccc1 | 66.1% (inactive) |
| O=C(Cc1ccc(/C=C/C(=O)c2ncc[nH]2)cc1)Nc1cc(F)c(F)c(F)c1 | 87.5% (inactive) |
| CCN(CC)CCCC(Cc1ccccc1)Nc1c2ccc(Cl)cc2nc2ccc(OC)cc12 (stereo not given) | -2.6% (active) |
| O=C(O)c1cn(C2CC2)c2cc(N3CCN(C(=O)N4CCOCC4)CC3)c(F)cc2c1=O | 93.2% (inactive) |
| C=C(C)[C@@H]1CC[C@]2(COC3CCCCO3)CC[C@]3(C)[C@H](CC[C@@H]4[C@@]5(C)C=C(C=O)C(=O)C(C)(C)[C@@H]5CC[C@]43C)[C@@H]12 (stereo not given in full) | -82.5% (active) |
| COc1cc2c(c(OC)c1OC)C(=O)CC(c1cccc(C(=O)Nc3ccc(C#N)cc3)c1)O2 (stereo not given) | 92.3% (inactive) |
| COc1ccc(-c2nc(SCC(=O)Nc3nc4ccc(C)cc4s3)[nH]c(=O)c2C#N)cc1OC | 164% (inactive) |
| COc1ccc(-c2cc(C(=O)N3N=C(c4ccc(N)cc4)CC3c3ccc(Cl)cc3)c3ccccc3n2)cc1 (stereo not given) | 35.6% (inactive) |
| CCCOC(=O)Nc1nc2ccc(SCC)cc2s1 | 84.9% (inactive) |
| COc1cc(OC)c2c(=O)c3c(CC=C(C)C)cc(OC)c(O)c3oc2c1 | 82.9% (inactive) |
| Nc1nc(C(=O)N/N=C/c2ccc(F)cc2)nn1-c1ccc(S(N)(=O)=O)cc1 | 99.4% (inactive) |
| C=C(C)[C@@H]1CC[C@]2(CO)CC[C@]3(C)[C@H](CC[C@@H]4[C@@](C)(CCCN)[C@H](C(=C)C)CC[C@]43C)[C@@H]12 | -62.9% (active) |
